In all, about 33,000 sequences were measured (“E-score (-0.5 to 0.5)”: median about -0.017, highest 2% from about 0.3 on). The full list was thinned out, with the highest values kept by preference.
target: T1, Sut1 (UniProt P53032); experiment: PBM E-score (8-mer binding enrichment) (E-score (-0.5 to 0.5)); higher = stronger / more preferred TF binding; conditions: protein concentration: 200 nM; construct: GST-full length
T1 sequence: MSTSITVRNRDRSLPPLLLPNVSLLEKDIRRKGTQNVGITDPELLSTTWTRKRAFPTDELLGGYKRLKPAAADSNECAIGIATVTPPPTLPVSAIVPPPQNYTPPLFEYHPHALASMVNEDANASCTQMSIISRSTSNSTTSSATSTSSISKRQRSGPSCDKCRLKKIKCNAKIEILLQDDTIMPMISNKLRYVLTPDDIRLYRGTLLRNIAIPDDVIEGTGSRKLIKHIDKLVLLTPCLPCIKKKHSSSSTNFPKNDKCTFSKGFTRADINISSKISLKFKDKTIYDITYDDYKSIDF
Method: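 Universal 'all 10-mer' protein binding microarrays (Agilent AMADID 015681) probed with GST-tagged S. cerevisiae TFs (full-length or DBD) made by in vitro transcription/translation (PURExpress), about 100-200 nM. Bound TF was detected with fluorescent anti-GST. Each ungapped 8-mer (which stands for itself and its reverse complement) is scored by the PBM enrichment score (E-score), a modified Wilcoxon-Mann-Whitney statistic from -0.5 to +0.5, computed with the Universal PBM Analysis Suite. Scale: above 0.35 generally sequence-specific binding.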

Sequence | PBM E-score
GCAAGAGA | -0.196
CGCCGCGA | 0.0357
AAACACGT | 0.116
ACACGGAG | 0.409
AGTTCGGG | 0.0543
CTCGGTGC | -0.02
TCGGAGAA | 0.436
ATGGAGAA | 0.108
AATCGGAG | 0.396
ATCCGTTA | 0.275
ACCCAGGA | -0.13
CTCCGGTC | 0.418
GTAGGAGA | -0.0911
ATTTAACG | 0.298
AAAACTAT | 0.231
CTCGGAAA | 0.19
GTTTATTA | 0.302
AAGGAGTG | -0.0821
GCTCGGAA | 0.165
CCGACAAA | 0.313
CCCGTTAA | -0.176
GTGTCCGA | 0.149
CCCTCCGA | 0.0492
CTCTCGCC | -0.182
CAGTCCAG | -0.325

Sequence | PBM E-score
TAAAATAA | 0.213
AAAGTTTA | 0.203
CATCGAAC | -0.0517
CGATTCCG | 0.314
GATTCCGC | 0.0522
ATTCCCTC | -0.233
CCTTTAGC | -0.0413
AATATAGT | 0.244
AGAAGCCC | 0.167
TAAGATCA | 0.0673
CCCCATAA | -0.104
CTGGAAAC | -0.0136
AAACGGAC | 0.147
CCCGGATA | 0.123
AGGCTGAC | -0.245
CATACCTC | -0.0271
TAGTGCGA | -0.0645
CGGAGCTA | 0.385
GAACTTTA | 0.145
ATACGAGA | -0.0254
CAGCGGGG | -0.149
AAATTTTA | 0.125
ACCAACGC | 0.014
AGGAGAGA | -0.0542
CTTGGGGC | -0.245

Sequence | PBM E-score
ATGCAGCC | -0.0379
CTTAGCCC | -0.129
ATTTCTTA | 0.0841
AGATGATA | 0.175
ATAAAAAT | 0.252
ACACTTAC | 0.0992
ATTTCGAA | 0.313
CATCCGGA | 0.292
AGTATATA | 0.395
GAACCAGA | -0.185
CGGAGACG | 0.204
GACCGGGC | -0.0226
CGCGCACC | -0.0354
ATAATTTG | 0.249
ACGGAGAC | 0.232
ATATAGAT | 0.272
CTATCTCC | 0.114
ATCCGGAG | 0.414
CTTTCGGA | 0.395
ATAGTCCC | -0.206
ACATTTAC | 0.168
ATTACTGA | 0.037
AACCCCTC | -0.198
GCCGGAGA | 0.316
GTCGGAAA | 0.355

Sequence | PBM E-score
ATTACTTA | 0.327
CGAGCCCG | -0.187
CTCGGAGC | 0.389
ACCGGATC | 0.0878
CTTCTTCA | -0.102
ACCGGCGA | -0.0414
CTCCGCAC | 0.306
ATATATAA | 0.351
ACTTAAAA | 0.307
AGTGCTCA | -0.105
CCGGAAAA | 0.37
AAAACGCA | -0.0411
CGAGGTCA | -0.0467
ATCTCCAG | -0.0734
AACACTCC | 0.256
CTCCGAAC | 0.468
ATTTTAGG | 0.113
CCTTCGAC | -0.232
GTATATAA | 0.277
CACACTCC | 0.158
CGCCGTTA | -0.0973
AAGAGTTA | 0.12
ACTTAAAC | 0.241
ATCCGTAA | 0.183
GAGTGGTA | -0.0154

Sequence | PBM E-score
TCCATGAA | 0.131
TATCCGCA | 0.169
AAGTGATT | 0.237
ACCAACAA | 0.299
CGCATTCC | -0.284
GGAGTAGA | 0.318
GCTATCAA | 0.119
CAGTCACA | -0.17
CTATAAAA | 0.183
CACGGTAA | 0.0752
GTTCGACA | -0.0722
CAAACTCA | 0.0357
GGAGTTAC | 0.367
GTCTCGAA | -0.159
ACTACAAG | 0.0409
CACAACCA | 0.0851
CTACACAG | -0.108
AAGCCTGA | -0.208
AATTCCGG | 0.337
CTCCGTGC | 0.321
AAGAACTT | 0.183
ACCCGGAA | 0.197
CAGTCCGA | 0.411
AAAATCGC | 0.159
CAATCTAG | -0.0129

Sequence | PBM E-score
CGACTTGA | 0.06
CGTTCACA | 0.0405
GTACAAAC | 0.0652
CACTCCCG | -0.0356
AGTTCGGC | 0.126
CGCTGTGA | -0.225
CCGGACAA | 0.283
CTCTCGGC | -0.0324
TCAGGAGA | 0.0262
AATCCGCG | -0.103
ATATATAT | 0.302
AATTCCAA | 0.21
GGCCCTCA | -0.279
AATCCTCG | -0.164
AACAGTCA | -0.138
CCCTAACA | 0.071
ACGGAAAC | 0.0512
GTATAAAA | 0.317
ACAAATAT | 0.339
ACACTAAG | -0.0951
AGTCCTAT | 0.0983
AAGCCCTC | -0.213
CAGCTCCA | -0.0491
AGTTCGGA | 0.352
AGAGTATA | 0.00921

Sequence | PBM E-score
CCGTTGGA | 0.0326
CTTCTCTC | -0.0216
AATGTGAG | 0.13
ATGTCCGA | 0.45
ACCGGAGC | 0.353
CCCGGACG | -0.12
CACCGGAA | 0.361
GAATGATA | 0.259
TGACTTAA | 0.153
AAAAGTCT | 0.102
AGTAAACG | -0.0776
CAGCATTC | -0.193
CGGGGACA | -0.0417
CACCGGAG | 0.437
CGTCCGTC | -0.154
TCCCTAGA | -0.00999
CACGGAAA | 0.188
AAGTCCGC | 0.486
CCCGGTCC | -0.0342
AAAGGGTA | -0.054
AAAAGGCA | 0.114
CGGAGCCC | 0.183
